# Laboratory results published in PubChem BioAssay AID2825 (Sanford-Burnham Center for Chemical Genomics, 2010).
# Screen size: about 330,000 compounds; about 1,300 (0.39%) were called active. The sample holds actives, similar compounds and a random draw of the others, so the mix is not that of the screen.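 How the source made its calls: active means inhibition of 50% or more; inactive means inhibition below 50%.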
# Assay: NALP3 inflammasome inhibitors in reconstituted yeast, primary screen, luminescence, uHTS (AID 2825);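 further: plate controls were induced DMSO wells for no effect and uninduced yeast grown without galactose for full effect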
# Conditions: Yeast reconstituted NLRP3/ASC/caspase-1, beta-gal luminescence, 24 h; at 10 µM; stronger effect = higher value
row,Structure (SMILES),inhibition
1,O=C(c1ccc(S(=O)(=O)N2CCCC2)cc1)N1CCN(c2ccccc2F)CC1,11.6% (inactive)
2,CCC(C)Sc1nc2c(cnn2-c2ccc(F)cc2)c(=O)[nH]1 (stereo not drawn),-8.33% (inactive)
3,COC(=O)CN1C(=O)[C@H]2[C@@H](/C=C/c3ccccc3)N3C(=O)CN(CC4CC4)C(=O)[C@@]3(Cc3ccccc3)[C@H]2C1=O,1.91% (inactive)
4,CC(=O)[C@@]12O[C@@H]1C[C@H]1[C@@H]3CC[C@H]4C[C@@H](O)CC[C@]4(C)[C@H]3CC[C@@]12C,58.4% (active)
5,CC(CCc1ccc(O)cc1)NCc1ccc(Cl)cc1Cl (stereo not drawn),21.7% (inactive)
6,COc1cc(N2C(=O)c3ccccc3C2=O)c(Cl)cc1C(=O)OCC(=O)N1CCOCC1,-0.245% (inactive)
7,CCOC(=O)c1c(C)[nH]c(C(=O)COc2ccc3c(c2)OCO3)c1C,79.9% (active)
8,CCc1cc(-c2n[nH]c(=S)n2CC(C)C)cs1,29.7% (inactive)
9,Cc1ccccc1N1CCN(S(=O)(=O)c2ccc3ccccc3c2)CC1,2.32% (inactive)
10,CC1CCN(c2oc(-c3ccccc3F)nc2C#N)CC1,26.9% (inactive)
11,CCc1cc(C(=O)Nc2nnc(C3CC3)s2)sc1C,52% (active)
12,COCCn1c(=O)[nH]c2cc(C(=O)NCc3cccnc3)ccc2c1=O,-3.21% (inactive)
13,O=C1CSC(=S)N1c1ccc(Cl)c(Cl)c1,41.8% (inactive)
14,Cc1ccc(C)c(N2CCN(C(=O)Cn3ncn4cccc4c3=O)CC2)c1,-5.29% (inactive)
15,Cc1ccnc(Nc2nc3ccccc3s2)n1,53.7% (active)
16,O=C1Nc2ccccc2/C1=C/c1ccnc2ccccc12,17.6% (inactive)
17,COc1cccc(/C=N/Nc2cc(C)nc(-c3ccccc3O)n2)c1O,54.1% (active)
18,CC(=O)O[C@H]1CC[C@@]2(C)[C@@H](CC[C@@H]3[C@@H]2CC[C@]2(C)[C@@H](C(C)(C)O)C[C@@H]32)C1,32.9% (inactive)
19,CC(C)C(=O)N1CCN(CCN=CC2=C(O)CC(c3ccco3)CC2=O)CC1 (stereo not drawn),60.8% (active)
20,Oc1c(Cl)cc(Cl)c(Cl)c1Cc1c(O)c(Cl)cc(Cl)c1Cl,95.9% (active)
21,COc1ccc(C2Nc3ccccc3C(=O)N2c2ccc(Cl)cc2)cc1Cn1cc([N+](=O)[O-])cn1 (stereo not drawn),1.4% (inactive)
22,CC(=O)N1CCN(CCN=CC2=C(O)CC(C)(C)CC2=O)CC1,32.1% (inactive)
23,COc1ccc(C(=O)c2c(C)c(CCC#N)n3ccccc23)c(OC)c1,3.12% (inactive)
24,COc1ccc(CNC(=O)COC(=O)/C=C/c2ccc(S(=O)(=O)N3CCOCC3)cc2)cc1,-4.76% (inactive)
25,CC(C)(C)NC(=O)CN(C(=O)c1ccc(Cl)nc1)c1cccc2ccccc12,13.4% (inactive)
26,N#Cc1nc(COc2ccc(Cl)cc2)oc1N1CCCC1,55.6% (active)
27,COc1ccccc1C(=O)COC(=O)CSCC(=O)Nc1cc(C)on1,15.5% (inactive)

row,Structure (SMILES),inhibition
1,CCn1nc(C)c(NC(=O)/C=C/c2ccc(OC)c(COc3ccc(Br)cc3)c2)c1C,7.05% (inactive)
2,CCOP(=O)(OCC)C(Nc1cccc(C)c1)c1ccc(F)cc1 (stereo not drawn),3.8% (inactive)
3,CC(=O)C12CC(C)=C(C)CC1CC1C3CCC4=CC(=O)CCC4(C)C3CCC12C (stereo not drawn),-1.41% (inactive)
4,O=C(Nc1cccc(-c2nc3ncccc3o2)c1)c1ccco1,18.2% (inactive)
5,Cn1c(=NC(=O)c2ccco2)sc2cccc(F)c21,51% (active)
6,COc1cc(OC)cc(-c2cc3nc(C4CCN(C(=O)OC(C)(C)C)CC4)cc(=O)n3[nH]2)c1,18.1% (inactive)
7,Cc1ccccc1C(=O)NC(=S)NC1CC1,-9.47% (inactive)
8,Cc1nc2nc(CSc3nc4ccccc4s3)cc(=O)n2[nH]1,1.14% (inactive)
9,O=C(COc1ccc(Br)cc1F)NC1CCN(Cc2ccccc2)CC1,23% (inactive)
10,Cc1cc(C(=O)Nc2nnc(C3CC3)s2)c(C)s1,47.8% (inactive)
11,O=C(Cc1ccc(S(=O)(=O)N2CCCC2)s1)NC1CCCCCC1,7.38% (inactive)
12,O=C(Oc1cccc(O)c1)C1CCCCC1,9.17% (inactive)
13,Cc1ccccc1N1CCN(C2CCCN(C(=O)c3ocnc3C)C2)CC1 (stereo not drawn),25.2% (inactive)
14,CCN(CC)c1ccc(/C=N/NC(=O)c2cnccn2)c(O)c1,27.9% (inactive)
15,CN=C1C=C/C(=N/N=c2\ccn(O)cc2C)C=C1C,57.6% (active)
16,COc1ccc(Cc2nnc(N/N=C/c3ccccc3O)[nH]c2=O)cc1OC,9.67% (inactive)
17,COc1ccc(NC(=O)CN(C)C(=O)Cc2coc3cc(C)c(C)cc23)cc1,17.5% (inactive)
18,O=C(NNC(=O)c1ccco1)Nc1ccccc1,8.53% (inactive)
19,CCOc1cc(/C=N/NC(=O)OC)ccc1OCCSc1ccc(Cl)cc1,33.5% (inactive)
20,Cc1sc2c(c1C)c(=O)n(-c1ccccc1)c1nncn21,2.84% (inactive)
21,CCN1CCN(c2sc(S(C)(=O)=O)nc2S(=O)(=O)c2ccc(Cl)cc2)CC1,2.79% (inactive)
22,CCCSc1nc2sc3c(c2c(=O)n1-c1ccc(OC)cc1)CCN(C)C3,18.1% (inactive)
23,CN(C)c1ccnc2sc(C(=O)c3ccccc3)c(N)c12,64.4% (active)
24,C=CCn1c(CNS(=O)(=O)c2ccc(Br)cc2)nnc1SC,14.4% (inactive)
25,O=S(=O)(N1CCOCC1)N1CCN(c2ccccc2F)CC1,7.74% (inactive)
26,CCOc1ccc(OCC)c(-c2c(=O)n(OCc3ccc(Cl)cc3)c3ccccc3[n+]2[O-])c1,3.29% (inactive)
